# In paper PMC7862700, “An all-to-all approach to the identification of sequence-specific readers for epigenetic DNA modifications on cytosine”:
# How the values were obtained:
# Experiment in all cases: DAPPL (digital affinity profiling via proximity ligation, sequencing); 10 mM Tris-HCl pH 7.5, 50 mM NaCl, 1 mM DTT, 4% glycerol, room temperature, 30 min; GST-TFs on glutathione beads, 16-mer random dsDNA library, 0.1% formaldehyde crosslink after washing; high values mean tight binding
# Details in all cases: protein: recombinant; tags: N-terminal GST; dsDNA, one strand shown
# [1] = biological target: T1, FLI1 (Homo sapiens, UniProt Q01543 1-452)
# T1 sequence: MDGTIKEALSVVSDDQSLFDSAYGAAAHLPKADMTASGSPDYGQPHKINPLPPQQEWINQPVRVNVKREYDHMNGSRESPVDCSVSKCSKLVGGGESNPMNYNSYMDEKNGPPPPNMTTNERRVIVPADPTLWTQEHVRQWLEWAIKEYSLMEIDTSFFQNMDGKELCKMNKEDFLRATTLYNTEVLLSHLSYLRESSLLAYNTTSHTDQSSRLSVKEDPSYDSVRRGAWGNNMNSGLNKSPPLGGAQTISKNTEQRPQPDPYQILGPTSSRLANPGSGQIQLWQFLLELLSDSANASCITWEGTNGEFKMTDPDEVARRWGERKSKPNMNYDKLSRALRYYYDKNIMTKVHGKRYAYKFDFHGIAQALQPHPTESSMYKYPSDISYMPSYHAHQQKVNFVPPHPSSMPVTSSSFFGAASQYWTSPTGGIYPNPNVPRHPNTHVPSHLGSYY
# Method in brief: (§1)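 Human transcription factors fused to GST were expressed in yeast, captured on glutathione beads, given DNA barcodes and pooled with a GST-only negative control. Pools were incubated with 200 nmole of a 16-mer random double-stranded DNA library in Tris/NaCl/DTT/glycerol buffer at room temperature for 30 min. They were then washed, crosslinked with 0.1% formaldehyde, proximity-ligated (BsaI/T4 ligase, 1 h, 37 °C), PCR-amplified and sequenced on an Illumina NextSeq500. Binding signal is each 6-mer's read frequency for a factor divided by its frequency for the GST control.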
# [2] = biological target: T2, ELK1 (Homo sapiens, UniProt P19419 1-428)
# T2 sequence: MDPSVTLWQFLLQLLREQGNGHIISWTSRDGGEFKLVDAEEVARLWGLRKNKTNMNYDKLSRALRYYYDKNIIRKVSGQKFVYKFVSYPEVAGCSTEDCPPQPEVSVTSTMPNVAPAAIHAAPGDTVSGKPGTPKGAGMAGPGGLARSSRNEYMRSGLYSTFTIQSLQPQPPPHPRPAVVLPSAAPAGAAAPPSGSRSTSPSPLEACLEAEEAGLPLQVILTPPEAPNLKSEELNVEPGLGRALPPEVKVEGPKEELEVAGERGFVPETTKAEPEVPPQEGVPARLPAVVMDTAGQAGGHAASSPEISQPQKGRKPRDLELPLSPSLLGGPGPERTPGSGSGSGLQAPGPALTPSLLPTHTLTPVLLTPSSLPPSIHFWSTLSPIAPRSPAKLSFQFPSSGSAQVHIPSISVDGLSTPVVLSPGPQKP
# Method in brief: as §1
# [3] = biological target: T3, GABPA (Homo sapiens, UniProt Q06546 1-454)
# T3 sequence: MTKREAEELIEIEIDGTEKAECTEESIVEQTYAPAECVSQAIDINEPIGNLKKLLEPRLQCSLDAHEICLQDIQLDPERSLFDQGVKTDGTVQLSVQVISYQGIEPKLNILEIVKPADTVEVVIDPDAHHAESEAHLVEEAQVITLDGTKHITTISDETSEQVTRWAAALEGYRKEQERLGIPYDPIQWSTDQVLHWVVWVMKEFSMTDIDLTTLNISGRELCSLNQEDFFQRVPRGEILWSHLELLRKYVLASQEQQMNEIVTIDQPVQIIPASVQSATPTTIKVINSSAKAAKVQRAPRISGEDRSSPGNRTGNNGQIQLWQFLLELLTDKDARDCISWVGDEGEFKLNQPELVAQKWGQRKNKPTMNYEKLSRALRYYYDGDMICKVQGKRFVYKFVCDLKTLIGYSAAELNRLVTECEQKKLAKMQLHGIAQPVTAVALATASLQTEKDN
# Method in brief: as §1
# [4] = biological target: T4, ERG (Homo sapiens, UniProt P11308 1-479)
# T4 sequence: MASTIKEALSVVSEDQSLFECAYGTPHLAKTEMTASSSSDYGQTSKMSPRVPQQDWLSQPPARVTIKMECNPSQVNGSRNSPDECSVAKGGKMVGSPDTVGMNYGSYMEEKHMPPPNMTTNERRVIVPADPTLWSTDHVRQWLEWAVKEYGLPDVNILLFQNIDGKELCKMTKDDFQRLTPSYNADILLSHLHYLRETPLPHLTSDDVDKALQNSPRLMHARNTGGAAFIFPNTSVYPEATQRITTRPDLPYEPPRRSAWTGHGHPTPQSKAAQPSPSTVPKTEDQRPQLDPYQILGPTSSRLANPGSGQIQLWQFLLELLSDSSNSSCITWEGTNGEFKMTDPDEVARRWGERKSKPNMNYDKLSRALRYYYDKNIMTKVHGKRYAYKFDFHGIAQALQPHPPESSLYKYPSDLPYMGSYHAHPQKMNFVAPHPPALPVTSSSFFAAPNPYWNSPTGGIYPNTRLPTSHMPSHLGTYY
# Method in brief: as §1
# [5] = biological target: ELF1 (Homo sapiens, UniProt P32519 1-619)
# Method in brief: as §1
# [6] = biological target: T5, EHF (Homo sapiens, UniProt Q9NZC4 1-300)
# T5 sequence: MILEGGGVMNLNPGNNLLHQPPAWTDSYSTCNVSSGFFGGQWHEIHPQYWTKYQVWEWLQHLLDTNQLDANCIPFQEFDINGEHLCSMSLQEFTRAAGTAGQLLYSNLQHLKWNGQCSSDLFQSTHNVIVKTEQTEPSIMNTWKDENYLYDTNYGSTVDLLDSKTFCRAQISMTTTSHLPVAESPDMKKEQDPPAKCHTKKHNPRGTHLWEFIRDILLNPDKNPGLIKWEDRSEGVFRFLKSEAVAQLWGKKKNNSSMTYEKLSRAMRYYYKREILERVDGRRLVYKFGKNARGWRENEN
# Method in brief: as §1
# [7] = biological target: SPI1 (Homo sapiens, UniProt P17947 1-270)
# Method in brief: as §1
# [8] = biological target: SPIB (Homo sapiens, UniProt Q01892 1-262)
# Method in brief: as §1
# [9] = biological target: T6, ELK3 (Homo sapiens, UniProt P41970 1-407)
# T6 sequence: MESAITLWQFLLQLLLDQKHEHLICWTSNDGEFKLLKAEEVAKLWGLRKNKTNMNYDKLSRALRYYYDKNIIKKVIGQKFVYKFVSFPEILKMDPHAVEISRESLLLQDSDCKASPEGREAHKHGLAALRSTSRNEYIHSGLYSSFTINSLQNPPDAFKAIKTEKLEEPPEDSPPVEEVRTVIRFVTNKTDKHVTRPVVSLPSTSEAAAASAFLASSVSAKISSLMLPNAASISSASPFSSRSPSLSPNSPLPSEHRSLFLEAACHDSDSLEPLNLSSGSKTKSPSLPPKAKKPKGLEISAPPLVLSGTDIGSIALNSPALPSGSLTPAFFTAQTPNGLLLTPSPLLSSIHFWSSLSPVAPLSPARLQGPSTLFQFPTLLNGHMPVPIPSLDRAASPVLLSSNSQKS
# Method in brief: as §1
# [10] = biological target: T7, FEV (Homo sapiens, UniProt Q99581 1-238)
# T7 sequence: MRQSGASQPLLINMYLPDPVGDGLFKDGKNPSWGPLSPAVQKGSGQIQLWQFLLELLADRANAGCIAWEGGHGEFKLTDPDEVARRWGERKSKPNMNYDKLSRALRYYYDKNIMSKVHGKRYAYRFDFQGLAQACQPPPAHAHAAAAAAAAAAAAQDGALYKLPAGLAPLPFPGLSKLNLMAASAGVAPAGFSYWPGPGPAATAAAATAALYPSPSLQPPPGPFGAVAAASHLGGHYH
# Method in brief: as §1
# [11] = biological target: ETV5 (Homo sapiens, UniProt P41161 1-510)
# Method in brief: as §1
# [12] = biological target: T8, SPIC (Homo sapiens, UniProt Q8N5J4 1-248)
# T8 sequence: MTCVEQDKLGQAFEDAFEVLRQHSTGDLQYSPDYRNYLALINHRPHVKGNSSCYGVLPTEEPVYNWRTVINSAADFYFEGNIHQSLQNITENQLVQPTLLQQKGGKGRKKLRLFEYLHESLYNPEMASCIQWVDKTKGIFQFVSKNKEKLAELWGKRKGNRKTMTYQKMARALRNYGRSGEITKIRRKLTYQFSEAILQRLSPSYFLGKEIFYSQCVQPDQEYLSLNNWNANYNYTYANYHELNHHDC
# Method in brief: as §1
# [13] = biological target: ELF4 (Homo sapiens, UniProt Q99607 1-663)
# Method in brief: as §1
# [14] = biological target: T9, ELK4 (Homo sapiens, UniProt P28324-2 1-405)
# T9 sequence: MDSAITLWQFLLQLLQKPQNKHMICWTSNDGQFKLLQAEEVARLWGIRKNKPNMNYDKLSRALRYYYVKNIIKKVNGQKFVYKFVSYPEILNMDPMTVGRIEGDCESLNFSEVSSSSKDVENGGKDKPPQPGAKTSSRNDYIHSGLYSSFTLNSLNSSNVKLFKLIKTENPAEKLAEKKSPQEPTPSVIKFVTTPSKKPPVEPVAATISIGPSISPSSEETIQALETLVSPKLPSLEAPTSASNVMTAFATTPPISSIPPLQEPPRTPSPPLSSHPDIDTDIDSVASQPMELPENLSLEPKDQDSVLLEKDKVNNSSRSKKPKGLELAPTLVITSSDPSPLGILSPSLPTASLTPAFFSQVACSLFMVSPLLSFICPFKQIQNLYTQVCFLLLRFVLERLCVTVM
# Method in brief: as §1
# [15] = biological target: T10, ETV2 (Homo sapiens, UniProt O00321 1-342)
# T10 sequence: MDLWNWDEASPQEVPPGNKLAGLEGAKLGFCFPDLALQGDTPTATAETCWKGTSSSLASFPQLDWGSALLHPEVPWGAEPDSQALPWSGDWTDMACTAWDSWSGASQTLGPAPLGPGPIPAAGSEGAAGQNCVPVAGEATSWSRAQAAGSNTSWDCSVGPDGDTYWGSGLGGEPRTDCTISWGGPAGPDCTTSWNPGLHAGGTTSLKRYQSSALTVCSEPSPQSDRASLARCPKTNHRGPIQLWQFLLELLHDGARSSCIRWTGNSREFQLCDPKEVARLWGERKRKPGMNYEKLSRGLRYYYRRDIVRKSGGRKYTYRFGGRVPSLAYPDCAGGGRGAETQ
# Method in brief: as §1
# [16] = biological target: T11, ELF3 (Homo sapiens, UniProt P78545 1-371)
# T11 sequence: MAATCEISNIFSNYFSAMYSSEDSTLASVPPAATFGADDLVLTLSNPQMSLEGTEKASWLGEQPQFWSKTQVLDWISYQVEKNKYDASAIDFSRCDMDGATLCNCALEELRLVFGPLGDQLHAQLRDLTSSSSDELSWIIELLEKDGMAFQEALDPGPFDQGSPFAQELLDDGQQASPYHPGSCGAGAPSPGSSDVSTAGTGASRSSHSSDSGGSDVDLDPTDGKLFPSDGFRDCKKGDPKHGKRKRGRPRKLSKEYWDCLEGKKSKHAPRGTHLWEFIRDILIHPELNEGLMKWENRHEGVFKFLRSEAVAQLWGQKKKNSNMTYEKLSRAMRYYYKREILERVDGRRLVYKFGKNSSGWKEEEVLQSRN
# Method in brief: as §1
# [17] = biological target: ETV1 (Homo sapiens, UniProt P50549 1-477)
# Method in brief: as §1
# SPIB, sequence (Q01892 whole entry): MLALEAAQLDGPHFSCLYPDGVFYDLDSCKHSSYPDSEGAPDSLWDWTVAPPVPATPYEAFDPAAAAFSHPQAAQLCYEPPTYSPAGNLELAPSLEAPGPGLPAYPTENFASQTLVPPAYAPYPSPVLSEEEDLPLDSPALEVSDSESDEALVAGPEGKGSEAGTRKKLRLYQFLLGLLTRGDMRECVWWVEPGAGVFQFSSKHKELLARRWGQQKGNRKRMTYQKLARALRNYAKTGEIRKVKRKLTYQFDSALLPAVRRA
# ETV5, sequence (P41161 whole entry): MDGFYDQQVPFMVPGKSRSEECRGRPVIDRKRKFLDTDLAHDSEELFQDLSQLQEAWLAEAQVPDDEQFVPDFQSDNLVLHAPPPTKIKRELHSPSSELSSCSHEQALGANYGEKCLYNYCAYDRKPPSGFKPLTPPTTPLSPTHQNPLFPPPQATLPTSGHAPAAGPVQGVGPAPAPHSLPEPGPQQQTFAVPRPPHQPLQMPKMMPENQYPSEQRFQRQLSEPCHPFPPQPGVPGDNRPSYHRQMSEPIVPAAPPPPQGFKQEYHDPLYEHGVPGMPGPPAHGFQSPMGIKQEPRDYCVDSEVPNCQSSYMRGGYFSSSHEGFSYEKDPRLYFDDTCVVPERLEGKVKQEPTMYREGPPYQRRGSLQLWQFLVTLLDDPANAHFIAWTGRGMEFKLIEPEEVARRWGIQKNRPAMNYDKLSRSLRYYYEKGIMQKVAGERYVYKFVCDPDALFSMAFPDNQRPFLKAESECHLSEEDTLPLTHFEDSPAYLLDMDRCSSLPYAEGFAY
# ETV1, sequence (P50549 whole entry): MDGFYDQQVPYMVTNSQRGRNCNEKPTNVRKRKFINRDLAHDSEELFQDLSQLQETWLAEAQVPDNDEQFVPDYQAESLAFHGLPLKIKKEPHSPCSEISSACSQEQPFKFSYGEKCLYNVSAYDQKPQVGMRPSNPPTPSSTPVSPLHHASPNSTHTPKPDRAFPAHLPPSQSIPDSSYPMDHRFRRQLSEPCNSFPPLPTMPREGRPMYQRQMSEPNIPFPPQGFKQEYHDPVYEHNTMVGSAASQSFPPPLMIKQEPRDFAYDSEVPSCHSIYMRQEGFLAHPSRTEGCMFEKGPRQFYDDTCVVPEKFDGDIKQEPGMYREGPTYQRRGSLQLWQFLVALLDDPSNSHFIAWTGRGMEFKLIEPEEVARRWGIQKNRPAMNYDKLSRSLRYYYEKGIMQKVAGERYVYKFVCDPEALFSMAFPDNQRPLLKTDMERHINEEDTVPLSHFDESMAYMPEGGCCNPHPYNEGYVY
# ELF4, sequence (Q99607 whole entry): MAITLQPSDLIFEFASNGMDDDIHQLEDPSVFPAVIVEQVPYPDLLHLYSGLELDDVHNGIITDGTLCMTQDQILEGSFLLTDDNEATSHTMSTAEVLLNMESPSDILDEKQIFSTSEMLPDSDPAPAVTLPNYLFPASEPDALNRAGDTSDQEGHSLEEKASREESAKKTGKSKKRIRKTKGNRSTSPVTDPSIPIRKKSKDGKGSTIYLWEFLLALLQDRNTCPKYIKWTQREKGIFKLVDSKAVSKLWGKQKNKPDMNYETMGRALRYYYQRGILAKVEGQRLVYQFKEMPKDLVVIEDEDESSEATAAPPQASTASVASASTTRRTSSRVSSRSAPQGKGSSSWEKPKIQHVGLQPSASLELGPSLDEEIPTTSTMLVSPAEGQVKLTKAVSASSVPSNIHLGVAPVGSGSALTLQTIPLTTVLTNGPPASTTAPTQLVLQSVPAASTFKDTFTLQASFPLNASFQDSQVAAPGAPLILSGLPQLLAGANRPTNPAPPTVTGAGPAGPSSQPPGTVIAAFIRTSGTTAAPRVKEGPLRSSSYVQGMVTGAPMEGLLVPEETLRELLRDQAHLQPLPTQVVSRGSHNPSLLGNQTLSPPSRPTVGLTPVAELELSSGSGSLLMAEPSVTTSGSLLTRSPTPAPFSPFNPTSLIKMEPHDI
# ELF1, sequence (P32519 whole entry): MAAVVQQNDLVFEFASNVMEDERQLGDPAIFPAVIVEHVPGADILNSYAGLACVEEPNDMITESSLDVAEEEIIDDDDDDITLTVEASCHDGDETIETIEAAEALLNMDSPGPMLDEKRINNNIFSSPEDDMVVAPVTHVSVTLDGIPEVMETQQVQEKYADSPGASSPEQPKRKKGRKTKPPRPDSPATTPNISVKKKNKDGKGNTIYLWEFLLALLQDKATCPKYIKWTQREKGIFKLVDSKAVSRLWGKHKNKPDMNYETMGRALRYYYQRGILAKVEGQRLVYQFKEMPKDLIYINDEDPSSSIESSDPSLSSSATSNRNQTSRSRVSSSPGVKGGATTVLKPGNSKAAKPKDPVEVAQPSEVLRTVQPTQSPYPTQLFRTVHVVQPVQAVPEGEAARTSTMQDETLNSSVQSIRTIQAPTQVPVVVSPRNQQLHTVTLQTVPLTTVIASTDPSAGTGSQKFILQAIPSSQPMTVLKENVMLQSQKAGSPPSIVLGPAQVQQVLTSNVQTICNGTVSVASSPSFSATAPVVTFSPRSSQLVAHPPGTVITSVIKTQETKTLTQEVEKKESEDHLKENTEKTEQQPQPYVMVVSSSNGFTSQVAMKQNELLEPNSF
sequence,measurement,setting,value
TGCGGA,binding signal,[1],"1.35 fold enrichment (6-mer frequency, TF over GST control)"
same,binding signal,[2],"1.27 fold enrichment (6-mer frequency, TF over GST control)"
same,binding signal,[3],"1.2 fold enrichment (6-mer frequency, TF over GST control)"
same,binding signal,[4],"1.37 fold enrichment (6-mer frequency, TF over GST control)"
same,binding signal,[5],"1.32 fold enrichment (6-mer frequency, TF over GST control)"
same,binding signal,[6],"1.37 fold enrichment (6-mer frequency, TF over GST control)"
same,binding signal,[7],"1.85 fold enrichment (6-mer frequency, TF over GST control)"
same,binding signal,[8],"1.29 fold enrichment (6-mer frequency, TF over GST control)"
same,binding signal,[9],"1.23 fold enrichment (6-mer frequency, TF over GST control)"
same,binding signal,[10],"1.19 fold enrichment (6-mer frequency, TF over GST control)"
same,binding signal,[11],"1.47 fold enrichment (6-mer frequency, TF over GST control)"
same,binding signal,[12],"1.44 fold enrichment (6-mer frequency, TF over GST control)"
same,binding signal,[13],"1.24 fold enrichment (6-mer frequency, TF over GST control)"
same,binding signal,[14],"1.13 fold enrichment (6-mer frequency, TF over GST control)"
same,binding signal,[15],"1.37 fold enrichment (6-mer frequency, TF over GST control)"
same,binding signal,[16],"1.74 fold enrichment (6-mer frequency, TF over GST control)"
same,binding signal,[17],"1.37 fold enrichment (6-mer frequency, TF over GST control)"
